Assay outcomes from PubChem BioAssay.
Hits are enriched below; roughly 1.3% of the tested compounds scored in any of these assays.
USP1 inh – blocks the human USP1/UAF1 deubiquitinase complex; recombinant USP1/UAF1, Ub-Rhodamine cleavage fluorescence; hit rate 0.23% among 390,000; Potency, µM (series often up to 57.1 µM), for inactives: at the top dose activity change, negative = inhibition, actives largely listed as inhibitors; O94782; also: % is scaled to controls: 0 for no effect and ±100 for the full control effect; nearly all actives have a fitted effect of over 60% in size
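USP1/UAF1 complex (1 nM) preincubated 15 min at room temperature with compound, then Ub-Rho substrate (150 nM final) added. Kinetic fluorescence at 480/540 nm over 6 reads at 60 s intervals; 50 mM HEPES pH 7.8, 0.5 mM EDTA, 0.1 mg/ml BSA, 1 mM TCEP, 0.01% Tween-20.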
ALOX12 inh – inhibitors of human 12S-lipoxygenase ALOX12; Potency, µM (titrated, usually from 108 µM), without a hit: top-dose activity change, negative = inhibition, hits mostly inhibitors; hit rate 1.1% among 580,000; purified 12hLO, xylenol orange hydroperoxide absorbance; P18054; also: % is scaled to controls: 0 for no effect and ±100 for the full control effect
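Purified human 12hLO (150 nM final) in 25 mM Hepes, 0.01% Triton X-100, pH 7.0 was preincubated 15 min at room temperature with compound. Then 40 uM arachidonic acid was added, 30 min. Hydroperoxide was read by Fe-XO absorbance ratio 573/405 nm.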
EPAC2 agonist – EPAC2 (human) agonism; Q8WZA2; EPAC2 activation, biochemical qHTS; response scale: 100% = 6.5 mM cAMP response; Potency, µM (titrated, usually from 154 µM), inactives show at the top dose activation, actives largely listed as activators; hit rate 0.079% among 360,000; also: nearly all actives have a fitted effect of over 50% in size
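Nucleotide exchange monitored as fluorescence drop when BODIPY-GDP leaves Rap1B. Reaction: 100 nM EPAC2, 250 nM RAP1B-BODIPY-GDP, 50 uM GDP, room temperature, kinetic read over 30 min. Activity expressed relative to 6.5 mM cAMP.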
EPAC1 antagonist – EPAC1 (human) antagonism; EPAC1 GEF assay, Rap1b-BODIPY-GDP exchange fluorescence; AID 720709; O95398; hit rate 0.14% among 360,000; Potency, µM (doses to about 115 µM), for inactives: at the highest dose activity change, negative = inhibition, most hits filed as inhibitors;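 also: plate controls were vehicle for no effect and positive control for full effect; nearly all actives have a fitted effect of over 50% in size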
Target sequence (O95398 whole entry, looked up): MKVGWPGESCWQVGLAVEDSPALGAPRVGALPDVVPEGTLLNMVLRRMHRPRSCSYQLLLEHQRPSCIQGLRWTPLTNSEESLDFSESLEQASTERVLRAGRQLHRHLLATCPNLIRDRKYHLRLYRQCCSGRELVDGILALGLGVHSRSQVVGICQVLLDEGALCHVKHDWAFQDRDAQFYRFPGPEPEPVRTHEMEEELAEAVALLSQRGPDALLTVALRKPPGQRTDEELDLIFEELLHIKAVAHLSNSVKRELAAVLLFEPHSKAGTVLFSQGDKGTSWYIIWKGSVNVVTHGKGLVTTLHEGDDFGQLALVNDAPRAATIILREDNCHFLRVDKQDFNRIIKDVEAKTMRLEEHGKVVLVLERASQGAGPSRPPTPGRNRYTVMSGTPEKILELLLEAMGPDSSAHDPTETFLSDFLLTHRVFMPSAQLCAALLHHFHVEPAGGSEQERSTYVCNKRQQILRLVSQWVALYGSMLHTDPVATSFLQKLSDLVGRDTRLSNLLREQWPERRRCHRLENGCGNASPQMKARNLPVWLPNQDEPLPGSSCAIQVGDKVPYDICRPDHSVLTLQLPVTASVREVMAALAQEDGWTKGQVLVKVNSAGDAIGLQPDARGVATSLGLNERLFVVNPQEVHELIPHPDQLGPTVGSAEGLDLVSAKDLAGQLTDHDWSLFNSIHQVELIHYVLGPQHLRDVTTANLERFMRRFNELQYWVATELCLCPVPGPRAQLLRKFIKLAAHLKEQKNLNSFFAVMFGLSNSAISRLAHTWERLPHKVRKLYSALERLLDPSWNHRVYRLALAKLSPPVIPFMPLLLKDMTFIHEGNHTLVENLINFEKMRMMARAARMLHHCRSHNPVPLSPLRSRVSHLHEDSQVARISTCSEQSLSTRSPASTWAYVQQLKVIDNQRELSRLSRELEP
EPAC2 antag – EPAC2 (human) antagonism; EPAC2 GEF exchange of Rap1B-BODIPY-GDP, fluorescence; Potency, µM (series often up to 114 µM), without a hit: top-dose activity, negative = inhibition, usual class: inhibitors; hit rate 0.18% among 360,000; AID 720708; also: % is scaled to controls: 0 for no effect and ±100 for the full control effect; nearly all actives have a fitted effect of over 45% in size
EPAC1 agonist – EPAC1 (human) agonism; AID 720707; O95398; Potency, µM (series often up to 154 µM), for inactives: top-dose activation, actives largely listed as activators; hit rate 0.073% among 360,000; EPAC1 agonist qHTS, biochemical assay; response scale: 100% = response to 6.5 mM cAMP; also: nearly all actives have a fitted effect of over 60% in size
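Read-out is the fluorescence drop as BODIPY-GDP leaves Rap1B (480 nm excitation, 540 nm emission), recorded every 5 minutes over 30 minutes. Reactions held 100 nM EPAC1, 250 nM Rap1B–BODIPY-GDP and 50 uM GDP, with 6.5 mM cAMP setting full activation.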
* = called active by the depositor; i = inactive; ? = inconclusive; · = no result shown; [ ] = dose if it differs, or a comment. Calls follow the shape of the dose curve; as a rule, active = well fitted curve in the direction sought with a large enough effect; inconclusive = small, poorly fitted or top-dose-only effect, or another doubt; inactive = no such curve, though single readings can be large; an effect the other way counts as inactive or inconclusive. Potency is read from the fitted curve at half-maximal effect.

SMILES | USP1 inh | ALOX12 inh | EPAC2 agonist | EPAC1 antagonist | EPAC2 antag | EPAC1 agonist
Cc1cccc(OC[C@H]2C[C@@H](NC(=O)Nc3ccccc3)[C@H](O)[C@@H]2O)n1 | · | -11.6%[176 µM] | · | · | · | ·
Cc1ccccc1NCc1nc2c(n1Cc1ccccc1)C(=O)N(CCOc1ccccc1)CCN2 | · | 31.0% | · | · | · | ·
CCOC(=O)C1=C(c2ccccc2)N=c2s/c(=C\c3ccco3)c(=O)n2C1c1cccs1 (centres undefined) | -12.8% | ? | 7.9% | ? | -1.6% | 4.8%
COc1ccc(/C=N/NC(N)=S)cc1OC(=O)c1cccc2ccccc12 | -3.2% | 15.8µM* | 13.0% | -0.3% | -4.5% | 21.6%
O=C(Nc1ccccc1C(F)(F)F)c1ccsc1 | -11.3% | 0.0% | 0.9% | 13.6% | 3.1% | 3.8%
Cc1cc(Cl)ccc1OC(C)C(=O)Nc1ccc(S(=O)(=O)N2CCOCC2)cc1 (centres undefined) | -27.7% | 155.9% | 12.7% | -16.1% | -3.9% | -11.4%
CC(C)CNc1nc(C(=O)Nc2ccc3[nH]ccc3c2)cs1 | · | 1.6% | · | · | · | ·
S=C1SCN(Cc2ccccc2)CN1Cc1ccco1 | -20.4% | 35.5µM* | -1.2% | -17.6% | -12.9% | -6.1%
S=c1[nH]nc(COc2ccccc2)n1/N=C/c1ccccn1 | -14.7% | 1.58µM* | 7.4% | 12.1% | 11.5% | 5.4%
Cc1c(Cl)cccc1NC(=S)NCCC(c1ccccc1)c1ccccc1 | -5.1% | 25.1µM* | 3.6% | -19.4% | -6.2% | 8.6%
Cc1cccc(NC(=O)CN2C(=O)N/C(=C\c3ccccc3OCc3ccc(C(=O)O)cc3)C2=O)c1 | -9.2% | 23.0% | -0.6% | 28.2µM* | -20.0% | 2.0%
COc1ccc(C)cc1NC(=O)CSc1nc2ccccc2nc1C | · | 0.8% | · | · | · | ·
CCOC(=O)N1CCN(CC(=O)Nc2nc3ccc(OC)cc3s2)CC1 | -9.7% | 44.7µM* | 0.5% | -13.7% | 5.0% | -14.6%
O=C(CSc1nc(-c2cccs2)nc2ccccc12)NCc1ccccc1 | · | -5.9% | · | · | · | ·
C=CCc1cc(C)ccc1OCC(O)CN1CCN(c2ccccc2)CC1 (centres undefined) | -18.4% | ? | 9.7% | -2.8% | -16.1% | 11.0%
COc1ccc(Nc2cc(C)c3ccccc3n2)cc1 | -20.6% | ? | 7.3% | 2.2% | -20.8% | 6.5%
CCCn1nc(C(=O)OC(C)C(=O)Nc2cccc(S(=O)(=O)N(C)C)c2)c2ccccc2c1=O (centres undefined) | · | 2.9% | · | · | · | ·
Cc1cccc(/C=N/n2c(COc3ccccc3)n[nH]c2=S)c1 | 1.1% | 39.8µM* | 4.4% | -28.4% | -7.9% | 1.6%
O=C1C(C2=C(O)c3ccccc3C2=O)=Nc2ccccc21 | 14.1µM* | ? | 7.5% | -0.7% | ? | 5.9%
OCCN1CCN(c2nc(NCc3ccco3)c3ccccc3n2)CC1 | 0.2% | ? | -3.2% | 2.1% | -5.0% | 3.8%
Oc1ccc(Nc2nc(-c3ccc4ccccc4c3)cs2)cc1 | · | 17.8µM* | · | · | · | ·
C/C(=N\NC(=S)NCCc1ccccc1)c1ccc(Cl)cc1 | -11.4% | 35.5µM* | 10.8% | -7.5% | -3.2% | 5.4%
Cc1c2cc(O)c(=O)cc-2oc2cc(O)c(O)cc12 | ? | 5.62µM* | i | 82.3% | ? | -276.4%
C#CCOc1nc(C)cc(C)c1S(=O)(=O)c1ccccc1C | -5.9% | -6.0% | 7.4% | 7.1% | 28.2µM* | 1.9%
COc1cc2c3nnc(-c4ccc(F)cc4)c-3cn(Cc3ccc(F)cc3)c2cc1OC | -3.3% | -98.3% | -70.4% | -32.1% | 88.4% | -163.1%
SMILES | USP1 inh | ALOX12 inh | EPAC2 agonist | EPAC1 antagonist | EPAC2 antag | EPAC1 agonist
O=C(O)c1ccccc1CC(CCc1ccccc1)C(=O)O (centres undefined) | 7.2% | 28.2µM* | 9.2% | -13.5% | 22.6% | 4.6%
c1ccc(-c2cnn3c(-c4ccccc4)c(-c4ccccc4)nc3n2)cc1 | 1.41µM* | -7.5% | 89.1µM* | 64.6% | i | 12.6µM*
CN1CCN(C(c2ccc(F)cc2)c2ccc3cccnc3c2O)CC1 (centres undefined) | -21.0% | · | 0.7% | -4.6% | 1.2% | -1.4%
Cc1cc(C)c(NC(=S)NCCCSC2CCCCC2)c(C)c1 | -10.3% | 25.1µM* | 4.6% | ? | -14.1% | 12.0%
COCCN=c1scc(-c2cccs2)n1/N=C/c1ccc(O)c(O)c1O | -11.5% | ? | 13.1% | 56.2µM* | -0.2% | 0.6%
COc1cc(OC)cc(C(=O)/C(=C/c2cccs2)c2nc3ccccc3o2)c1 | · | -4.0% | · | · | · | ·
CC1(C)CC(NCCN2CCN(C3=CC(=C(C#N)C#N)CC(C)(C)C3)CC2)=CC(=C(C#N)C#N)C1 | -12.4% | -7.6% | -0.8% | 6.1% | 4.7% | -8.2%
COc1ccc(Br)cc1/C=C/C(=O)OC1CCCCC1=O (centres undefined) | · | -25.1% | · | · | · | ·
